Measured values: PubChem BioAssay AID1159580 (chemical genetic matrix, 2015)
Values joined by “and” are separate entries in the source; they are usually repeats but may differ in a detail not shown here. Identical values can stand only once. The campaign covered roughly 5,500 compounds. About 2,000 (36%) were called active. Roughly 18% stayed inconclusive and do not appear here. No stated cut-off is given here; in the data, active means normalized growth mostly below about 0.91 (no sharp cut-off); inconclusive means no clear call, values can overlap the other calls; inactive means mostly above about 0.92. Some of the results follow.

Assay: chemical genetic growth profiling, strain panel (AID 1159580);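 further: tested at 20 µM; growth read once vehicle control cultures reached saturation at 30 °C; 1 = growth at the plate median or of vehicle wells; lower values mean less growth of the strain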
Details: S. cerevisiae deletion strains, growth OD

Measured: normalized growth

Nc1ccncc1
inactive: locus YAL013W, strain DEP1, hits give low values 1.02 and 1.01 | locus YAL021C, strain ccr4, hits give low values 0.996 | locus YAL026C, strain drs2, hits give low values 1 | locus YAL030W, strain snc1, hits give low values 0.997 | locus YAL040C, strain CLN3, hits give low values 0.997 | locus YBL061C, strain skt5, hits give low values 0.99 | locus YBR009C, strain hhf1, hits give low values 1 | locus YBR021W, strain FUR4, hits give low values 1.02 | locus YBR023C, strain chs3, hits give low values 0.993 | locus YBR171W, strain sec66, hits give low values 0.979 | locus YBR229C, strain ROT2, hits give low values 0.985 | locus YBR231C, strain swc5, hits give low values 0.994 | locus YBR279W, strain paf1, hits give low values 0.998 | locus YCL011C, strain gbp2, hits give low values 0.995 | locus YCL016C, strain dcc1, hits give low values 1 | locus YCL029C, strain bik1, hits give low values 0.973 | locus YCL061C, strain MRC1 (second series), hits give low values 1 | locus YCL061C, strain MRC1, hits give low values 0.99 | locus YCL069W, strain vba3, hits give low values 0.998 | locus YCR088W, strain abp1, hits give low values 0.981 | locus YDL005C, strain med2, hits give low values 0.991 | locus YDL035C, strain GPR1, hits give low values 1.03 | locus YDL040C, strain nat1, hits give low values 0.989 | locus YDL074C, strain BRE1, hits give low values 1.05 | locus YDL101C, strain DUN1, hits give low values 1.01 | locus YDL134C, strain PPH21, hits give low values 1.02 | locus YDL185W, strain tfp1, hits give low values 0.981 | locus YDL192W, strain arf1, hits give low values 0.98 | locus YDR001C, strain nth1, hits give low values 0.991 | locus YDR069C, strain doa4, hits give low values 1 | locus YDR101C, strain arx1, hits give low values 0.972 | locus YDR137W, strain rgp1, hits give low values 1 | locus YDR150W, strain NUM1, hits give low values 1.02 | locus YDR159W, strain sac3, hits give low values 1 | locus YDR162C, strain NBP2, hits give low values 1.01 | locus YDR195W, strain ref2 1.01 | locus YDR297W, strain sur2, hits give low values 1 | locus YDR318W, strain mcm21, hits give low values 0.955 | locus YDR334W, strain swr1, hits give low values 0.997 | locus YDR335W, strain msn5, hits give low values 0.997 | locus YDR363W, strain ESC2, hits give low values 1.01 | locus YDR388W, hits give low values 0.965 | locus YDR392W, strain spt3, hits give low values 0.994 | locus YDR502C, strain sam2, hits give low values 0.968 | locus YEL003W, strain gim4, hits give low values 1 | locus YEL037C, strain rad23, hits give low values 0.989 | locus YEL061C, strain CIN8 (second series), hits give low values 0.994 | locus YEL061C, strain CIN8, hits give low values 1.01 | locus YER002W, strain NOP16, hits give low values 1.01 | locus YER015W, strain faa2, hits give low values 0.995 | locus YER016W, strain bim1, hits give low values 0.995 | locus YER110C, hits give low values 0.973 | locus YER111C, strain swi4, hits give low values 0.987 | locus YER155C, strain BEM2 (second series), hits give low values 0.947 | locus YER155C, strain BEM2, hits give low values 1.01 | locus YER167W, strain BCK2, hits give low values 1.02 | locus YFR010W, strain ubp6, hits give low values 0.996 | locus YGL078C, strain dbp3, hits give low values 0.982 | locus YGL086W, strain mad1, hits give low values 0.975 | locus YGL167C, strain pmr1, hits give low values 0.992 | locus YGL173C, strain kem1, hits give low values 0.99 | locus YGL227W, strain vid30, hits give low values 0.98 | locus YGL240W, strain doc1, hits give low values 1 | locus YGL248W, strain PDE1, hits give low values 1.02 | locus YGL253W, strain hxk2, hits give low values 1 | locus YGR078C, strain PAC10, hits give low values 1.02 and 1.01 | locus YGR135W, strain pre9, hits give low values 0.971 | locus YGR229C, strain SMI1, hits give low values 1.01 and 1 | locus YGR252W, strain gcn5, hits give low values 0.92 | locus YHR013C, strain ard1, hits give low values 0.999 | locus YHR027C, strain rpn1, hits give low values 0.998 | locus YHR030C, strain SLT2, hits give low values 1.01 and 0.98 | locus YHR079C, strain IRE1 (second series), hits give low values 0.965 | locus YHR079C, strain IRE1, hits give low values 0.961 | locus YHR094C, strain hxt1, hits give low values 0.974 | locus YHR129C, strain ARP1, hits give low values 1.01 | locus YHR142W, strain chs7, hits give low values 0.993 | locus YHR200W, strain rpn10, hits give low values 0.96 | locus YIL066C, strain RNR3, hits give low values 1.03 | locus YIL073C, strain SPO22, hits give low values 0.993 | locus YIL125W, strain kgd1, hits give low values 0.991 | locus YIR030C, strain dcg1, hits give low values 0.975 | locus YJL092W, strain hpr5, hits give low values 0.99 | locus YJL095W, strain BCK1 (second series), hits give low values 0.991 | locus YJL095W, strain BCK1, hits give low values 0.978 and 0.981 | locus YJL115W, strain asf1, hits give low values 0.984 | locus YJL129C, strain trk1, hits give low values 0.988 | locus YJL134W, strain LCB3, hits give low values 1.01 | locus YJL154C, strain vps35, hits give low values 0.992 | locus YJL164C, strain tpk1, hits give low values 1.01 | locus YJL166W, strain qcr8, hits give low values 0.989 | locus YJL168C, strain set2, hits give low values 0.963 | locus YJL187C, strain SWE1 (second series), hits give low values 1.03 | locus YJL187C, strain SWE1, hits give low values 1 | locus YJR043C, strain POL32, hits give low values 1 | locus YJR066W, strain TOR1, hits give low values 0.917
